In all, about 360,000 compounds went through this assay and about 2,300 (0.64%) were called active. The full list was thinned out, with actives kept by preference. A number with no mark means an inactive call.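 Rule for the calls: active = compounds giving at least 50% protection of heart cells from peroxide-induced death in the single-dose screen, raw or plate-pattern-corrected value; inactive = the rest.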
Test: H9c2 cardiomyocyte survival under peroxide injury – uHTS, H9c2 cells, ATPLite luminescence, primary screen (AID 588492);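 note: 0% = DMSO wells with peroxide and 100% = DMSO wells without peroxide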
Details: H9c2 cardiomyocytes, 2 h, at 20 µM, active compounds read high
For Cc1ccc2c(c1)=C/C(=C\c1c(O)[nH]c(=O)[nH]c1=O)C(=O)N=2, the protection from H2O2 cell death was 60.8% (active). Nc1ccc([N+](=O)[O-])cc1 showed a protection from H2O2 cell death of -1.6%. With O=C1N=c2ccccc2=C/C1=C\c1c(O)[nH]c(=S)[nH]c1=O the protection from H2O2 cell death was 51.8% (active). With O=C(NC(c1ccc(Cl)cc1)P(=O)(Oc1ccccc1)Oc1ccccc1)OCc1ccccc1 (stereo not given) the protection from H2O2 cell death was 7.3%. Compound O=c1[nH]c(O)c(C=Nc2cc(F)cc(F)c2)c(=O)[nH]1 has a protection from H2O2 cell death of 6.4%. With CCN1CCN(c2nc3c(c(=O)[nH]2)CCC3)CC1 the protection from H2O2 cell death was 63% (active). Work on C=CC12CN(C)[C@@H]3C4CO[C@H](C[C@H]41)[C@]1(C(=O)Nc4ccccc41)[C@@H]32 (stereo not given in full) yielded a protection from H2O2 cell death of 3.5%. For CC1C(=O)OC2CCN3CC=C(COC(=O)C(C)(O)C1(C)O)C23 (stereo not given), the protection from H2O2 cell death was 1.6%. COc1ccccc1N=Nc1c(O)[nH]c(=S)[nH]c1=O showed a protection from H2O2 cell death of -6.6%. CCN1C(=O)C(=Cc2c(C)n(CC(=O)NCC3CCCO3)c3ccccc23)C(=O)N(CC)C1=S (stereo not given) gave a protection from H2O2 cell death of -2.5%. In the case of O=C(CCNS(=O)(=O)c1ccccc1)Nc1ccc(Cl)cc1C(=O)c1ccccc1, the protection from H2O2 cell death was -9.8%. Compound CCn1cc(CN2CCCC(C(=O)c3cccc(C(F)(F)F)c3)C2)cn1 (stereo not given) has a protection from H2O2 cell death of -6.7%. CCCCn1c(=O)c(C(=O)Nc2ccccc2Cl)c(O)c2ccccc21 gave a protection from H2O2 cell death of 28.7%. With Cc1cccc(OP(=O)(Oc2cccc(C)c2)OC(c2ccccc2)C(F)(F)F)c1 (stereo not given) the protection from H2O2 cell death was -8.9%. In the case of COC(=O)C1=C(c2c(C)noc2C)C[C@@H]2CC[C@H]1N2C(=O)NCc1ccc2c(c1)OCO2, the protection from H2O2 cell death was -2.4%. With CCCCCn1c(=O)c(C(=O)NCc2ccccn2)c(O)c2ccccc21 the protection from H2O2 cell death was 53.7% (active). In the case of CCN1CCN(C(=O)Cc2coc3cc(C)cc(C)c23)CC1, the protection from H2O2 cell death was 5.6%. Fc1ccc(C2N3CCCN23)cc1 (stereo not given) showed a protection from H2O2 cell death of 1.5%. In the case of CCCCCn1c(=O)c(C(=O)NCc2ccccc2)c(O)c2ccccc21, the protection from H2O2 cell death was 46.9%. NC(=O)Cn1cc(C(=O)c2ccccc2F)c2ccccc21 gave a protection from H2O2 cell death of 8.7%.

Reference: PubChem BioAssay AID588492 (Sanford-Burnham Center for Chemical Genomics, 2011)
